Measurements reported in PubChem BioAssay.
The source made the active and inactive calls.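 The calls were made as follows: active = fluorescence slope higher than the sample average by over 3 SD (cut at about -0.22 in these data, passing the limit was not always enough); inactive = the rest.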

Biological target: Voltage-gated potassium channel subunit beta-2 (Rattus norvegicus) (UniProt P62483)
Assay: inhibitors of rat Kvbeta2 reductase activity – biochemical, NADPH fluorescence, primary screen (AID 622);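 also: slope of raw intensity against log time taken from 70 to 1610 s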
Conditions: recombinant KvBeta, 4-cyanobenzaldehyde reduction, at 10 µM, hits give high values

Sequence of Voltage-gated potassium channel subunit beta-2 (Rattus norvegicus) (P62483 whole entry, looked up): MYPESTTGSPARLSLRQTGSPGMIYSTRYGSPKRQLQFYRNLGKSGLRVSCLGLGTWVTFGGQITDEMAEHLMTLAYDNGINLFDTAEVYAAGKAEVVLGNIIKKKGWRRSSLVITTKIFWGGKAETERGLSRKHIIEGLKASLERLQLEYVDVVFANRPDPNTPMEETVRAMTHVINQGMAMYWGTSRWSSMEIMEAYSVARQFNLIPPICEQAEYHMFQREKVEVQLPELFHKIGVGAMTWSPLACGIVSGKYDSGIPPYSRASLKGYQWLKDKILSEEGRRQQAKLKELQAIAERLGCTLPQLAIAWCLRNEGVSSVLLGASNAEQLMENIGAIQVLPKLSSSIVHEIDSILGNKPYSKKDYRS

Fluorescence slope, inactive:
CS(=O)(=O)Nc1ccc(C(=O)NCCc2ccccc2)cc1 -0.535
Cc1ccc(S(=O)(=O)NCCC(=O)OCn2nnc3ccccc3c2=O)cc1 -0.454
O=C(N1CCOCC1)N1CCC(NC(=O)C23CC4CC(CC(C4)C2)C3)CC1 -0.55
COc1ccc(C(=O)N2CCOCC2)cc1Br -0.49
Cc1ccc(S(=O)(=O)CCc2nnc(NC(=O)c3cnccn3)s2)cc1 -0.407
O=C(C1CCN(S(=O)(=O)Cc2ccccc2)CC1)N1CCN(c2ncccn2)CC1 -0.431
COc1ccc(C2CC(=O)c3c(C)nc(N4CCN(c5ccccc5)CC4)nc3C2)cc1 (stereo unspecified) -0.574
Nc1nonc1C(=O)NCCNCc1cc(Br)ccc1OCc1ccccc1F -0.574
CCCCN(CC)S(=O)(=O)c1ccc2c(c1)CCCN2C(C)=O -0.545
Cc1c(Cc2ccccc2)sc(N)c1C(N)=O -0.574
CCOC(=O)N1CCN(c2cc3nccnc3cc2F)CC1 -0.173
N#Cc1nc(COc2ccccc2)oc1NCCN1CCOCC1 -0.569
O=C(Nc1ccccc1)N1C(=O)C2(OCCO2)c2ccccc21 -0.542
CCOC(=O)C1CCCN(C(=O)c2cc3c(C)nc4ccccc4c3o2)C1 (stereo unspecified) -0.522
CC12C(=O)N(CCC(=O)O)C(=O)C1C1C=CC2C1 (stereo unspecified) -0.456
CCCC(=O)N1CCN(c2ccc(NC(=O)c3ccc(Br)o3)cc2)CC1 -0.457
